Source: ChEMBL document CHEMBL4513146, “CO-ADD screening of Karazin Kharkiv National University (Ukraine) compounds”
Results with a measured potency or affinity are listed apart.

What follows are compounds tested on Staphylococcus aureus. Settings: Concentration 32 ug.mL-1;; ASSAY_TEST Inhibition of Bacterial Growth; detection method Absorption (OD600); MEDIA CAMHB; plate type 384well; NBS; CORNING #3640; time 18 hr.
`COc1ccc(NC(=O)Cn2c(=O)c3nnc(C(C)C)n3c3ccccc32)cc1Cl` showed an Inhibition of 10.36%. With `COc1ccc(NC(=O)Cn2nc3c(Sc4cccc(F)c4)nccn3c2=O)cc1Cl` the Inhibition was 6.9%. For `Cc1cc(C)c(NC(=O)Cn2nc3c(N4CCN(c5ccccc5)CC4)nccn3c2=O)c(C)c1`, the Inhibition was 13.62%. `O=C(Cn1nc2nc(Nc3ccc(F)cc3)ccn2c1=O)NCC1CCCO1` (stereo not given) gave an Inhibition of 2.52%. With `COc1cccc(-n2ccn3c(-c4ccc([N+](=O)[O-])cc4)nnc3c2=O)c1` the Inhibition was 5.77%. In the case of `COc1cc(OC)c(NC(=O)Cn2nc3c(Oc4cccc(C)c4C)nccn3c2=O)cc1Cl`, the Inhibition is reported as 1.15%. `Cc1ccc(NC(=O)Cn2nc3c(N4CCOCC4)nccn3c2=O)cc1F` gave an Inhibition of 9.97%. `Cc1ccc(-c2cc3c4nnc(CCC(=O)N5CCC(Cc6ccccc6)CC5)n4ccn3n2)cc1C` gave an Inhibition of 10.73%. For `Cc1ccc(Sc2nccn3c(=O)n(CC(=O)Nc4ccc(Br)cc4C)nc23)c(C)c1`, the Inhibition was -15.15%. Compound `CC(C)(C)NC(=O)Cn1nc2n(Cc3cccs3)c(=O)c3sccc3n2c1=O` has an Inhibition of -26.19%. Compound `O=C(Cn1nc2c3cc(-c4ccc(Cl)cc4)nn3ccn2c1=O)Nc1ccc2c(c1)OCCO2` has an Inhibition of -0.49%. `Cc1ccc(CN(c2ccc(C(C)C)cc2)S(=O)(=O)c2cccn3c(C)nnc23)cc1` gave an Inhibition of 3.26%. For `COc1ccc(-c2cc3c4nn(CC(=O)Nc5cc(C)ccc5OC)c(=O)n4ccn3n2)cc1`, the Inhibition was 1.5%. With `CCOc1ccc(NC(=O)Cn2nc3ccc(SCc4ccc(Cl)cc4)nn3c2=O)cc1` the Inhibition was 5.28%. `Cc1cc2nn(CC(=O)Nc3ccccc3F)c(=O)n2c(Nc2ccc(C)c(F)c2)n1` was tested, and the Inhibition was -7.63%. `COc1cc(NC(=O)Cn2nc3c(N4CCCC4)nccn3c2=O)cc(OC)c1` was tested, and the Inhibition was 5.55%. `COc1cccc(CNC(=O)CSc2nnc3ccc(C(=O)Nc4cccc(F)c4)cn23)c1` showed an Inhibition of 9.49%. Compound `COC(=O)c1ccc(NC(=O)Cn2nc3ccc(S(=O)(=O)C4CCCCC4)nn3c2=O)cc1` has an Inhibition of 8.6%. Compound `COc1cccc(NC(=O)Cn2nc3c4cc(-c5ccc(Cl)cc5)nn4ccn3c2=O)c1` has an Inhibition of 4.83%. `Cc1ccc(-c2ccc3nn(CC(=O)Nc4ccc(Cl)cc4)c(=O)n3n2)cc1C` showed an Inhibition of 7.83%. `O=C(CCc1nnc2c(N3CCCCC3)nc3ccccc3n12)NCc1ccccc1F` gave an Inhibition of 5.87%. Work on `Cc1cc(C)cc(Nc2nc(C)cc3nn(CC(=O)Nc4ccc(F)cc4F)c(=O)n23)c1` yielded an Inhibition of 11.96%. For `O=C(Cn1nc2n(Cc3ccccc3)c(=O)c3ccccc3n2c1=O)Nc1ccc2c(c1)OCO2`, the Inhibition was -3.15%. `COc1ccc(NC(=O)c2ccc3nn(CC(=O)Nc4ccc(C(C)C)cc4)c(=O)n3c2)cc1` was tested, and the Inhibition was 9.69%. `CC(C)CCNC(=O)CSc1nnc2c(=O)n(-c3ccc(F)cc3)ccn12` was tested, and the Inhibition was 8.18%. With `Cc1ccc(-c2ccc3nn(Cc4cccc(F)c4)c(=O)n3n2)cc1C` the Inhibition was 7.67%. Compound `CCCCOc1ccc(-c2cc3c4nnc(SCC(=O)Nc5ccc(F)cc5)n4ccn3n2)cc1` has an Inhibition of 2.53%. For `COc1cccc(CN(c2cccc(F)c2)S(=O)(=O)c2ccc3nnc(C)n3c2)c1`, the Inhibition was -5.28%. With `Cc1ccc(Cl)cc1NC(=O)Cn1nc2c(N3CCOCC3)nc3ccccc3n2c1=O` the Inhibition was -1.67%. `Cc1ccccc1NC(=O)Cn1nc2c3cc(-c4ccc(Cl)cc4)nn3ccn2c1=O` showed an Inhibition of 14.21%. In the case of `CCOC(=O)c1cccc(NC(=O)CSc2nc3ccccc3n3c(C(C)C)nnc23)c1`, the Inhibition is reported as 7.87%. With `CC(C)c1ccc(N(Cc2ccccc2)S(=O)(=O)c2cccn3cnnc23)cc1` the Inhibition was 5.98%. `Cc1ccc(Sc2nccn3c(=O)n(CC(=O)Nc4ccc(C)cc4Br)nc23)c(C)c1` was tested, and the Inhibition was 8.09%. In the case of `CCc1ccc(N(Cc2cccc(OC)c2)S(=O)(=O)c2cccn3cnnc23)cc1`, the Inhibition is reported as 17.37%. `Cc1cccc(Oc2nc3ccccc3n3c(=O)n(CC(=O)Nc4ccc5c(c4)OCCO5)nc23)c1C` showed an Inhibition of 10.6%. `O=C(Cn1nc2ccc(C(=O)NCc3ccccc3)cn2c1=O)Nc1ccc(Br)cc1` showed an Inhibition of 3.47%. `Cc1ccc(-c2ccc3nn(Cc4c(F)cccc4Cl)c(=O)n3n2)cc1` gave an Inhibition of 14.3%. `O=S(=O)(c1ccc2nncn2c1)N(Cc1ccc(Cl)cc1)c1ccc2c(c1)OCO2` showed an Inhibition of 11.62%. For `CCOc1ccc(N(Cc2cccc(F)c2)S(=O)(=O)c2ccc3nncn3c2)cc1`, the Inhibition was 8.4%. With `CCc1ccccc1NC(=O)Cn1nc2c(SC3CCCCC3)nccn2c1=O` the Inhibition was 7.59%.
